Source: PubChem BioAssay (Tox21)
Results filed as inconclusive are left out. Active and inactive are the calls of the source. Unless noted, calls follow the shape of the full dose curve.

Legend:
[1] = Nuclear factor erythroid 2-related factor 2/antioxidant responsive element (Nrf2/ARE) small molecule agonists: qHTS cell viability counter screen in human keratinocytes (AID 1919968; active = well fitted curve in the direction sought with a large enough effect in the repeat runs; an effect the other way counts as inactive or inconclusive; also: nearly all actives have a fitted effect of over 55% in size; also: potency is read from the fitted curve at half-maximal effect)
Outline: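 KeratinoSens cells (HaCaT keratinocytes stably carrying an ARE-luciferase reporter) were seeded at 1,500 cells/well and rested 5 h at 37 C/5% CO2. They were then exposed to compounds in DMSO for 23 h. Viability was read by CellTiter-Fluor fluorescence after 1 h.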

[2] = target: Gonadotropin-releasing hormone receptor (Homo sapiens) (UniProt P30968); experiment: Human gonadotropin-releasing hormone receptor (GnRHR) small molecule agonists, calcium flux assay in GnRHR-HEK293 cells (AID 1920063); also: nearly all actives have a fitted effect of over 35% in size
Outline: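 HEK293 cells stably expressing human GnRHR were plated 18 h at 37 °C, loaded with calcium dye 1 h at 37 °C, then given compound in agonist mode; fluorescence (Ex/Em 480/540) read kinetically for 3 min at 1 s intervals.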

[3] = target: KiSS-1 receptor (Homo sapiens) (UniProt Q969F8); experiment: Human kisspeptin (KISS1R) small molecule agonists, calcium flux assay in KISS1R-HEK293 cells (AID 1920064; active = well fitted curve in the direction sought with a large enough effect in the repeat runs; an effect the other way counts as inactive or inconclusive)
Outline: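 HEK293 cells stably expressing human KISS1R were plated 18 h at 37 °C, loaded with calcium dye for 1 h at 37 °C, then given compound by pin tool. Fluorescence (Ex/Em 480/540) was read kinetically for 3 min.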

[4] = G protein-coupled receptor (GPCR) small molecule agonists, calcium flux assay: HEK293 wild type cell line counter screen (AID 1920065)
Outline: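 Cells were plated and cultured 18 h at 37 C/5% CO2, then loaded with calcium dye for 1 h at 37 C. Compounds in DMSO were pin-transferred in agonist mode, and fluorescence (Ex/Em 480/540) was read kinetically for 3 min at 1 s intervals.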

[5] = p53 small molecule agonists, cell-based qHTS assay with rat liver microsomes: qHTS cell viability counter screen (AID 1963580); also: nearly all actives have a fitted effect of over 45% in size
Outline: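 Intracellular ATP, by CellTiter-Glo luminescence, defines viability. HCT-116 p53RE-bla cells, 4,000 per well, were compound-treated in the presence of rat liver microsomes and NADPH for 16 h at 37 C.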

[6] = p53 small molecule agonists, cell-based qHTS assay: qHTS cell viability counter screen (AID 1963581); also: nearly all actives have a fitted effect of over 45% in size
Outline: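 p53RE-bla HCT-116 cells were exposed to compounds for 16 h at 37 C; after the beta-lactamase FRET read in the same wells, CellTiter-Glo was added and luminescence (intracellular ATP) read after 30 min at room temperature.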

[7] = target: 5-hydroxytryptamine receptor 2A (Homo sapiens) (UniProt P28223); experiment: 5-hydroxytryptamine receptor 2A (HTR2A) small molecule antagonists, cell-based qHTS assay (AID 1963586); also: nearly all actives have a fitted effect of over 45% in size; also: potency is read from the fitted curve at half-maximal effect
Outline: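 Antagonist-mode intracellular calcium assay: DOI (4 nM) added after 5 min compound pre-incubation at room temperature to dye-loaded HTR2A-CHO cells. Fluorescence followed for 3 min, sampled every second.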

[8] = target: 5-hydroxytryptamine receptor 2A (Homo sapiens) (UniProt P28223); experiment: 5-hydroxytryptamine receptor 2A (HTR2A) small molecule agonists, cell-based qHTS assay (AID 1963587); also: nearly all actives have a fitted effect of over 30% in size; also: potency is read from the fitted curve at half-maximal effect
Outline: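 Kinetic calcium-flux fluorescence (2 min, 1 sec intervals) after compound addition in agonist mode. HTR2A-CHO cells were cultured 18 h, then dye-loaded 1 h at 37 C.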

[9] = target: Muscarinic acetylcholine receptor M1 (Homo sapiens) (UniProt P11229); experiment: Cholinergic receptor muscarinic 1 (CHRM1) small molecule agonists, cell-based qHTS assay (AID 1963589); also: nearly all actives have a fitted effect of over 35% in size
Outline: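 CHO cells stably expressing human CHRM1, seeded 18 h at 37 C/5% CO2, dye-loaded 1 h at 37 C, then given compound in agonist mode; intracellular calcium fluorescence read kinetically at 1 s intervals. Fifteen concentrations, three independent runs.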

[10] = cAMP Responsive Elements (CRE) small molecule antagonists, cell-based qHTS assay (AID 1963591; active = well fitted inhibition curve with a large enough effect in the signal ratio in the repeat runs, not every such curve was filed as active; the % refers to the signal ratio)
Outline: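 CRE-bla HEK293T cells were plated 18 h at 37 °C/5% CO2, pinned with compound in DMSO, then stimulated with NKH477 at 0.25 uM final for 3 h. LiveBLAzer B/G FRET substrate was added and plates incubated 2 h at room temperature.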

[11] = target: Beta-2 adrenergic receptor (Homo sapiens) (UniProt P07550); experiment: Adrenergic beta2 receptor (ADRB2) small molecule antagonists, cell-based qHTS assay (AID 1963592); also: nearly all actives have a fitted effect of over 50% in size; also: potency is read from the fitted curve at half-maximal effect
Outline: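 Cells (CHO, stable ADRB2 overexpression) incubated 18-20hr at 37C; compounds added from DMSO; agonist mix (1nM isoproterenol, 100uM IBMX, 25uM Ro-20-1724) added; 0.5hr RT; d2-cAMP and anti-cAMP-cryptate added; 1hr RT; 665/615 nm read.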

[12] = target: D(2) dopamine receptor (Homo sapiens) (UniProt P14416); experiment: Dopamine D2 receptor (DRD2) small molecule agonists, cell-based qHTS assay (AID 1963594); also: nearly all actives have a fitted effect of over 35% in size; also: potency is read from the fitted curve at half-maximal effect
Outline: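 cAMP accumulation in DRD2-HEK293 cells measured by HTRF after 1 h detection; compounds added 10 min before NKH477 (200nM […]) forskolin-analogue stimulation, 30 min at room temperature, with Ro20-1724 present at 0.1 mM final.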

[13] = target: D(2) dopamine receptor (Homo sapiens) (UniProt P14416); experiment: Dopamine D2 receptor (DRD2) small molecule antagonists, cell-based qHTS assay (AID 1963595; active = well fitted inhibition curve with a large enough effect in the signal ratio in the repeat runs, with a control signal flat; the % refers to the signal ratio)
Outline: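 HEK293 cells stably expressing DRD2 were preincubated with 0.1 mM Ro20-1724, then with compound for 10 min at room temperature. Cells were stimulated with 200 nM NKH477 plus 12 nM quinpirole for 30 min, and cAMP was read by HTRF.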

[14] = p53 small molecule agonists, cell-based qHTS assay with human liver microsomes (AID 1963577);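 also: p53 response element beta-lactamase reporter cells with liver microsomes plus NADPH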
Outline: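 HLM-supplemented p53RE-bla reporter assay: 16 h compound exposure at 37 C, microsomes and NADPH each 0.5 mg/mL final, read by fluorescence intensity.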

[15] = p53 small molecule agonists, cell-based qHTS assay with rat liver microsomes (AID 1963578)
Outline: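 Quantitative HTS of the Tox21 10K library: p53RE-bla cells, rat liver microsomes plus NADPH at 0.5 mg/mL final each, 16 h at 37 C, beta-lactamase fluorescence detection.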

[16] = p53 small molecule agonists, cell-based qHTS assay with human liver microsomes: qHTS cell viability counter screen (AID 1963579); also: nearly all actives have a fitted effect of over 45% in size
Outline: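 Viability of p53RE-bla cells is measured as CellTiter-Glo luminescence following a 16 h, 37 C incubation with compound, liver microsomes from human donors and NADPH.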

[17] = p53 small molecule agonists, cell-based qHTS assay (AID 1963582; active = well fitted activation curve with a large enough effect in the signal ratio in the repeat runs, not every such curve was filed as active; the % refers to the signal ratio)
Outline: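 p53RE-bla beta-lactamase reporter cells rested 5 h at 37 C/5% CO2, then received compounds in DMSO by pin transfer and were incubated 16 h at 37 C. LiveBLAzer B/G FRET substrate was loaded for 2 h at room temperature before fluorescence reading.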

[18] = target: Muscarinic acetylcholine receptor M1 (Homo sapiens) (UniProt P11229); experiment: Cholinergic receptor muscarinic 1 (CHRM1) small molecule antagonists, cell-based qHTS assay (AID 1963588); also: nearly all actives have a fitted effect of over 40% in size; also: potency is read from the fitted curve at half-maximal effect
Outline: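 CHRM1-CHO calcium-flux assay, antagonist mode. Cells were seeded 18 h, dye-loaded 1 h at 37 C and given compound for 5 min at RT, then acetylcholine was added at 50nM. FDSS fluorescence was read 3 min; 15 concentrations, three runs.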

[19] = cAMP Responsive Elements (CRE) small molecule agonists, cell-based qHTS assay (AID 1963590)
Outline: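 CRE-bla HEK 293T cells in DMEM with 10% dialyzed FBS, NEAA, pyruvate and 25 mM HEPES were plated 18 h at 37 C/5% CO2, then exposed to compounds in DMSO for 3 h before LiveBLAzer B/G FRET substrate addition.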

Measured: Potency

Chain of KiSS-1 receptor (Homo sapiens) (Q969F8 whole entry, looked up): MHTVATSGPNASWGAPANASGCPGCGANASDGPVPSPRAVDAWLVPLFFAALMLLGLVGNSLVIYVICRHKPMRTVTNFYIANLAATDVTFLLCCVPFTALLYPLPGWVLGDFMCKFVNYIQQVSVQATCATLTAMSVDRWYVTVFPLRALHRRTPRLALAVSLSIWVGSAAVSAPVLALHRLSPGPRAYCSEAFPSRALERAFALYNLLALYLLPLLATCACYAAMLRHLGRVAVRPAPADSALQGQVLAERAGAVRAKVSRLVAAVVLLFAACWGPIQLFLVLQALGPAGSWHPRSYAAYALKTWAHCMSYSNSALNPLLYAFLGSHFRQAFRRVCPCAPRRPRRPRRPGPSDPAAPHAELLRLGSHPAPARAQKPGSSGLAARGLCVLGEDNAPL
Chain of 5-hydroxytryptamine receptor 2A (Homo sapiens) (P28223 whole entry, looked up): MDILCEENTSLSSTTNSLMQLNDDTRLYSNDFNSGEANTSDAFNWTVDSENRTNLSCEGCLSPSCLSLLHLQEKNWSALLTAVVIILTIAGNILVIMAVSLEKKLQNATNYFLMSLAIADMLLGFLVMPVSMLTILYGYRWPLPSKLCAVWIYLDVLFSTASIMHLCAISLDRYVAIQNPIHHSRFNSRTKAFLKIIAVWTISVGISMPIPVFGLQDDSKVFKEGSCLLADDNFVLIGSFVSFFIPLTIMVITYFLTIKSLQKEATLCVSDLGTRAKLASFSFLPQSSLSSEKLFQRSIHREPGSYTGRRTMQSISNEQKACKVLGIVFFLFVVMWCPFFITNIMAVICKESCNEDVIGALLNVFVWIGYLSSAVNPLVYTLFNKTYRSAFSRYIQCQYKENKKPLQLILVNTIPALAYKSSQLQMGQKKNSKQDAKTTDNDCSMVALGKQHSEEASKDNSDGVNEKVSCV
Chain of D(2) dopamine receptor (Homo sapiens) (P14416 whole entry, looked up): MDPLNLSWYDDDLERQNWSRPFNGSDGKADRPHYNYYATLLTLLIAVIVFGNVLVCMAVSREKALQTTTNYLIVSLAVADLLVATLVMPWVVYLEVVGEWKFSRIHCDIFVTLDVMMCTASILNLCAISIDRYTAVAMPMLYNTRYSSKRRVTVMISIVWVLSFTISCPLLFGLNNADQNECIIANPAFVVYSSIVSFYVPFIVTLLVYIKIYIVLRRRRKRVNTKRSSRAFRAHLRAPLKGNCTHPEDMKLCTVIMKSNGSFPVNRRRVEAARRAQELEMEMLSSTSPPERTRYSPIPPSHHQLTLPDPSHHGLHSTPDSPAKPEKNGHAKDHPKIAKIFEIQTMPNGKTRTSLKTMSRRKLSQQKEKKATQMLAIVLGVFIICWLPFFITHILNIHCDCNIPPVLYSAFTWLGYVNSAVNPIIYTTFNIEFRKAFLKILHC
Chain of Beta-2 adrenergic receptor (Homo sapiens) (P07550 whole entry, looked up): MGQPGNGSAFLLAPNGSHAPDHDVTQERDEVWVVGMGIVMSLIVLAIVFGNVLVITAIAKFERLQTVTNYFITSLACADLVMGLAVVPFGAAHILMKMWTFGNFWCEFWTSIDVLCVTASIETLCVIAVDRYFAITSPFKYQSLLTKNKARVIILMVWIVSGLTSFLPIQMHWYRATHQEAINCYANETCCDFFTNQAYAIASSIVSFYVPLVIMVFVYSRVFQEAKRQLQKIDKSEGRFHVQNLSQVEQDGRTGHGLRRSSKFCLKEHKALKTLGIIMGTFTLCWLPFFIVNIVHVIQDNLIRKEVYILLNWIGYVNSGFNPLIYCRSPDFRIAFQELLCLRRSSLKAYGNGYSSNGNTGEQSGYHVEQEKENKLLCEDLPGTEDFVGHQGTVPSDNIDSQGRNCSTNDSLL
Chain of Muscarinic acetylcholine receptor M1 (Homo sapiens) (P11229 whole entry, looked up): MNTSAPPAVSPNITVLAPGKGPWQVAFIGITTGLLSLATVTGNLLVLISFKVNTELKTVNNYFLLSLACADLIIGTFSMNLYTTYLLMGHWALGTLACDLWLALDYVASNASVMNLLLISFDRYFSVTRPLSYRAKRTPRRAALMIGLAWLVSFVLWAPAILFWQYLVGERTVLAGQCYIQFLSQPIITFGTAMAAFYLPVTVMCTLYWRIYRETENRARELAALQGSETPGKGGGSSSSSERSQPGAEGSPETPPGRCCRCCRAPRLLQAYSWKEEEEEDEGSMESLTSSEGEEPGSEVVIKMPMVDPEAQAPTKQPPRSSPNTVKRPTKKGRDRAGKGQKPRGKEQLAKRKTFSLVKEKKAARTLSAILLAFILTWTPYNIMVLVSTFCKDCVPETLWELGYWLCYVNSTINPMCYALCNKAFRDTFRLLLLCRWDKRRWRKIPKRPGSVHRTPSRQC
Chain of Gonadotropin-releasing hormone receptor (Homo sapiens) (P30968 whole entry, looked up): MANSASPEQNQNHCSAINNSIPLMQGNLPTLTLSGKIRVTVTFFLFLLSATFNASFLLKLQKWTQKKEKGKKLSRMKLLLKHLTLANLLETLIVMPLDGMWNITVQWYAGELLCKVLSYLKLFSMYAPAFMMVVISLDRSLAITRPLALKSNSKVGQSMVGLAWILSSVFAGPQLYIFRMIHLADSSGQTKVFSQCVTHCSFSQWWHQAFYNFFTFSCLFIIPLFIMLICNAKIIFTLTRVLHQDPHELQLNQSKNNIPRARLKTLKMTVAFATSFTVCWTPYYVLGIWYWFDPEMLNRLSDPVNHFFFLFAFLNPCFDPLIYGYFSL

C#CCN1C(=O)COc2cc(F)c(N3C(=O)C4=C(CCCC4)C3=O)cc21
not listed: [14] | [15] | [16] | [17] | [18] | [19]
inactive: all other assays above

CCCN(CC)CC1COC2(CCC(C(C)(C)C)CC2)O1 (centres undefined)
active: [7] 10.6 µM | [8] 43.6 µM
not listed: [4]
inactive: all other assays above

CC(=O)[O-].[Tl+]
not listed: [6] | [9] | [10] | [14] | [15] | [17]
inactive: all other assays above

CCN(CC)C(=O)N[C@@H]1C=C2c3cccc4[nH]cc(c34)C[C@@H]2N(C)C1
not listed: [4] | [7] | [8] | [9] | [11] | [12] | [18]
inactive: all other assays above

Oc1ccc2[nH]cc(CCCCN3CC=C(c4ccccc4)CC3)c2c1
active: [7] 0.818 µM | [11] 26.6 µM
not listed: [4] | [10] | [12] | [19]
inactive: all other assays above

CON(C)C(=O)Nc1ccc(Br)c(Cl)c1
not listed: [6] | [7] | [14] | [15] | [17]
inactive: all other assays above

CC(C)N(CCC(C(N)=O)(c1ccccc1)c1ccccn1)C(C)C (centres undefined)
active: [18] 2.05 µM | [12] 11.4 µM
not listed: [6] | [9] | [14] | [15] | [16] | [17]
inactive: all other assays above

O=[N+]([O-])c1ccc(F)c([N+](=O)[O-])c1
inactive: [2] | [3] | [4] | [5] | [6] | [7] | [8] | [18] | [9]
active: [1] 27.6 µM

CC(=O)Nc1ccc2c(c1)Cc1ccccc1-2
inactive: [1] | [2] | [3] | [4] | [16] | [6] | [10] | [11] | [12]

[C-]1=CC=CC1.[Cl][Zr+2][Cl].c1cc[cH-]c1
not listed: [7] | [14] | [15] | [17] | [18]
inactive: all other assays above

O.O.O.O.O.O.O=S(=O)([O-])[O-].[Ni+2]
not listed: [5] | [14] | [15] | [17]
inactive: all other assays above

c1ccc(Nc2ccc(Nc3ccccc3)cc2)cc1
inactive: [1] | [2] | [3] | [4] | [5] | [19] | [10] | [11] | [13]

O=C1NC(=O)C(=O)C(=O)N1
not listed: [14] | [15] | [16] | [17]
inactive: all other assays above

CCCSP(=O)(OCC)SCCC
not listed: [6] | [10] | [14] | [15] | [17] | [19]
inactive: all other assays above

CCOP(=S)(OCC)SCCl
not listed: [9] | [14] | [15] | [16]
inactive: all other assays above

CN1C(=O)COc2c(C(=O)NC3CN4CCC3CC4)cc(Cl)cc21 (centres undefined)
not listed: [6] | [7] | [8] | [9] | [14] | [15] | [17] | [18]
inactive: all other assays above

CCOP(=S)(Oc1cnc(C(C)(C)C)nc1)OC(C)C (centres undefined)
not listed: [7] | [10] | [14] | [15] | [16] | [17] | [19]
inactive: all other assays above

CC(=O)NNc1ccccc1
not listed: [4] | [6] | [11] | [14] | [15] | [17]
inactive: all other assays above
